# From PubChem BioAssay (Tox21)
# Several values for one entry are separate records, joined by “and”; a condition that tells them apart may be missing. Equal values may be shown once. Records with an inconclusive call do not appear. Where a call stands in place of a potency, no number is given. Unmarked numbers belong to inactive results. Activity calls are given as the source filed them. Calls follow the shape of the dose curve; as a rule, active = well fitted inhibition curve with a large enough effect in the signal ratio in the repeat runs, with a control signal flat; inconclusive = weak or mixed curves, or effect the other way; inactive = flat fitted curve, though single readings scatter; the % refers to the signal ratio.
# Molecular target: D(2) dopamine receptor (Homo sapiens) (UniProt P14416)
# Test: Dopamine D2 receptor (DRD2) small molecule antagonists, cell-based qHTS assay (AID 1963595)
# Conditions: HEK293-DRD2 cAMP HTRF antagonist mode; series mostly up to 92.4 µM; activity change, negative = inhibition: at the top concentration
# Summary of the method: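 DRD2-HEK293; 0.1 mM Ro20-1724; cpd 10 min RT; NKH477 200 nM + quinpirole 12 nM, 30 min RT; HTRF cAMP (cAMP-d2/anti-cAMP cryptate), 665/620 nm ratio after 1 h.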
# Potency is read from the fitted curve at half-maximal effect.
# D(2) dopamine receptor (Homo sapiens), sequence (P14416 whole entry, looked up): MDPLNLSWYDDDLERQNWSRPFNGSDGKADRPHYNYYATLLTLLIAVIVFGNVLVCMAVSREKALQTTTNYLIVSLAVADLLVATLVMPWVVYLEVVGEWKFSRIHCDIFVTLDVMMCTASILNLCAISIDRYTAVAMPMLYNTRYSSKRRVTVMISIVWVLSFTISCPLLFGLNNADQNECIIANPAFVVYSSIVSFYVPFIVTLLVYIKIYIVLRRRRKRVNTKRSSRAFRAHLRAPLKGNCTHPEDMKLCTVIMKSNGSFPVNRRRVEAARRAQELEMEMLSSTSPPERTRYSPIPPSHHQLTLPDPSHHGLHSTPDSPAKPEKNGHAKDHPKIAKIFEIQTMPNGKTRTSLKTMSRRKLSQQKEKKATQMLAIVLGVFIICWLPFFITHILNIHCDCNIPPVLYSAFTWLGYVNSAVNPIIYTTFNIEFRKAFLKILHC
Structure (SMILES),"activity change, negative = inhibition",Potency
C=CC=O,1.98%,–
c1nc[nH]n1,–,inactive
CCOP(=O)(OCC)OP(=O)(OCC)OCC,-0.837%,–
Nc1cccnc1,–,inactive
Clc1ccccc1Cl,–,inactive
CC(C)Nc1nc(Cl)nc(NC(C)C)n1,–,inactive
Nc1ccc(-c2ccc(N)c(N)c2)cc1N,–,inactive
CC(C)OS(C)(=O)=O,6.04%,–
CCCCOC(=O)c1ccccc1C(=O)O,11.1%,–
CC(=O)[O][Hg][c]1ccccc1,–,6.06 µM (active) and 2.73 µM (active) and 5.96 µM (active)
CCCCCCCCCl,–,inactive
O=S(=O)(O)OOS(=O)(=O)O,–,inactive
ClCC(Br)CBr (stereo unspecified),-5.41%,–
CC(C)C#N,–,inactive
CCOC(=O)CC(SP(=O)(OC)OC)C(=O)OCC (stereo unspecified),–,inactive
CCCCCON=O,2.28%,–

Structure (SMILES),"activity change, negative = inhibition",Potency
FC(F)(F)c1ccc(Cl)cc1,–,inactive
CCCCCCCCC(=O)NCc1ccc(O)c(OC)c1,–,inactive
COc1c(C(C)(C)C)cc([N+](=O)[O-])c(C)c1[N+](=O)[O-],2.62%,–
Cc1ccc(N)cc1,–,inactive
CCCCCCCCCCCCCCCC[N+](C)(C)C,0.751% [at 42.5 µM],–
CCc1cnc(C2=NC(C)(C(C)C)C(=O)N2)c(C(=O)O)c1 (stereo unspecified),–,inactive
CCCCCBr,9.98%,–
COP(=S)(OC)Oc1ccc(Sc2ccc(OP(=S)(OC)OC)cc2)cc1,–,inactive
CC(=O)CCC(C)=O,-4.55%,–
CCOP(=O)(O)OCC (tested in a mixture with another compound),–,inactive
O=[N+]([O-])c1ccc(Cl)c(Cl)c1,–,inactive
CC(C)(O)C(=O)Nc1ccc([N+](=O)[O-])c(C(F)(F)F)c1,–,inactive
CCCCNC(=O)n1c(NC(=O)OC)nc2ccccc21,–,inactive
CCC(Cl)[N+](=O)[O-] (stereo unspecified),-2.6%,–
OC(Cc1ccccc1Cl)(Cn1cncn1)C1(Cl)CC1 (stereo unspecified),-3.52%,–
